Screening data from PubChem.
ATXN2 expr inh: Primary qHTS for Inhibitors of ATXN expression. HEK-293 ATXN2-luciferase reporter, luminescence, 24 h. Potency, µM (series often up to 57 µM), for the others: top-dose activity change, negative = inhibition, usual class: inhibitors. 360,000 compounds, 0.72% hits; further: potency means the concentration at half of the fitted maximal effect; on the % scale 0 is the no-effect control and ±100 the full control effect; nearly all actives have a fitted effect of over 55% in size
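ATXN2-luciferase reporter cells (luciferase flanked by upstream and downstream ATXN2 gene portions) were treated 24 h at 37 °C with compounds at up to 57 uM. SteadyGlo luminescence gave expression; GF-AFC fluorescence gave viability.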
Six1-Eya2 inh: qHTS Assay for Inhibitors of the Six1/Eya2 Interaction; Homeobox protein SIX1 (Homo sapiens) + Protein phosphatase EYA2 (Homo sapiens), …; AlphaScreen GST-Six1/His-Eya2 binding, biochemical; active compounds read low; activity change, % (no concentration beside the values); AID 651725, 2012; 360,000 compounds, 0.56% hits; in the data active means activity change below about -65%; inconclusive means mostly about -30% to -63%; further: on the % scale 0 is the no-effect control and ±100 the full control effect
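AlphaScreen with GST-Six1 and His-Eya2 (5X mix: 250 nM and 500 nM), glutathione donor and nickel acceptor beads; buffer 50 mM Tris pH 8.0, 300 mM NaCl, 1 mM TCEP; 1 h at 37 C in the dark.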
CtBP-E1A inh: qHTS Assay for Inhibitors of the CtBP/E1A Interaction | 340,000 compounds, 0.49% hits | CtBP / adenovirus E1A interaction (AlphaScreen) | activity change, % (test concentration not listed) | AlphaScreen GST-E1A/His-CtBP binding, 1536-well; active compounds read low; in the data active means activity change below about -65%; inconclusive means mostly about -30% to -63%; further: on the % scale 0 is the no-effect control and ±100 the full control effect
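GST-E1A and His-tagged CtBP (125 nM each as 5X stock) were preincubated with pin-transferred compound for 2 h at 37 °C in the dark, then glutathione donor and nickel acceptor beads were added for 1 h before AlphaScreen reading.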
HepG2 tox: qHTS for Inhibitors of TGF-b: Cytotox Counterscreen. HepG2 CAGA-GFP viability, ATP luminescence, 18 h. Potency, µM (highest dose often 46.1 µM), inactives show top-dose activity change, negative = cytotoxicity, hits mostly cytotoxic. 410,000 compounds, 0.76% hits. AID 588856, 2011; further: potency means the concentration at half of the fitted maximal effect
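HepG2 CAGA-GFP cells (1000/well, DMEM with 1% FBS) received compound, then TGF-beta at 500 pg/mL final, and were incubated 18 hours at 37 degrees C. Viability was read by CellTiter-Glo luminescence. Media-only wells were set as complete cell-killing and DMSO as no toxicity.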
S2 tox: Viability Counterscreen for Primary qHTS for Inhibitors of ATXN expression; S2 cells (HEK-293 line with an ATXN2-luciferase reporter) viability, CellTiter-Fluor protease fluorescence, 24 h; Potency, µM (highest dose often 56.7 µM), usual class: cytotoxic; 400,000 compounds, 0.49% hits; further: potency means the concentration at half of the fitted maximal effect; nearly all actives have a fitted effect of over 40% in size
TGFb SMAD3 inh: qHTS for Inhibitors of TGF-b; HepG2 CAGA-GFP TGF-b/SMAD3 reporter, GFP fluorescence, 18 h; TGF-beta stimulated, 500 pg/mL final; Potency, µM (titrated, usually from 46.1 µM), inactives show top-dose activity, negative = inhibition, actives largely listed as inhibitors; 410,000 compounds, 1.2% hits; AID 588855, 2011; further: potency means the concentration at half of the fitted maximal effect; on the % scale 0 is the no-effect control and ±100 the full control effect; nearly all actives have a fitted effect of over 65% in size
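TGF-beta reporter screen: HEPG2 CAGA-GFP, 1% FBS, 500 pg/mL TGF-beta final, 18 h; per-cell GFP summed per well; curves fitted and categorized by class.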
Numbers without * were called inactive; i = inactive; u = inconclusive; x = not tested or not shown; ! = not active in a repeat. Only some compounds are listed: those with a hit (about 2.8% of all), similar ones and a draw of the others. Unless noted, the call rests on the fitted dose curve; in most records, active means well fitted curve in the direction sought with a large enough effect; inconclusive means small, poorly fitted or top-dose-only effect, or another doubt; inactive means no such curve, though single readings can be large; an effect the other way counts as inactive or inconclusive.

SMILES	ATXN2 expr inh	Six1-Eya2 inh	CtBP-E1A inh	HepG2 tox	S2 tox	TGFb SMAD3 inh
Cc1ccc(Sc2ccc(NC(=O)CCl)cc2)c(C)c1	32µM*	-6	1	-90%	x	u
CCOc1ccccc1C(=O)N(Cc1cccs1)c1ccc(Cl)cc1	0%	x	x	-97%	u	18µM*
CC1=CC(=O)c2ccccc2C1=O	24µM*!	0	0	16µM*!	i	u
N#C/C(=N\Nc1ccc([N+](=O)[O-])cc1)C(N)=S	-37%	u	-9	-43%	22µM*	u
COc1ccc(S(=O)(=O)N2CCCCC2)cc1NC(=O)c1ccc([N+](=O)[O-])o1	3%	3	-9	0%	i	-10%
C[C@H]1CN([C@@H](C)CO)C(=O)Cc2cc(NC(=O)Nc3ccccc3)ccc2O[C@H]1CN(C)Cc1ccccc1	u	-9	-6	-82%	28µM*	u
CC1=C/C(=N\OS(=O)(=O)c2ccccc2)C(C(C)C)=CC1=O	u	-12	1	-97%	x	u
C[C@@H]1C/C=C/C=C/C=C/C=C/[C@H](O[C@@H]2O[C@H](C)[C@@H](O)[C@H](N)[C@@H]2O)C[C@@H]2O[C@](O)(C[C@@H](O)C[C@H]3O[C@@H]3/C=C/C(=O)O1)C[C@H](O)[C@H]2C(=O)O	x	x	x	x	i	x
Oc1ccccc1C1SC(c2ccccc2O)SC(c2ccccc2O)S1 (configuration not stated)	20µM*	2	1	22µM*	x	u
CSc1nnc2c(n1)OC(C)=Nc1ccccc1-2	-11%	-66*	-22	0%	i	36%
O=C(NCC(c1cccnc1)N1CCOCC1)C(=O)Nc1cccc(Cl)c1 (configuration not stated)	-2%	x	x	0%	i	20%
COc1ccc(-c2cc(C(F)(F)F)c3c(N)c(C(=O)NCCSC)sc3n2)cc1	-35%	14	12	-15%	x	18%
Cc1ccc(C(=O)OCC(=O)c2cc(C)n(CC3CCCO3)c2C)cc1 (configuration not stated)	55%	-16	-1	15%	i	-15%
CC(=O)NC(NC(=S)Nc1ccc(C)cc1C)C(Cl)(Cl)Cl (configuration not stated)	x	1	x	-12%	i	-16%
CN(Cc1ccccc1)C(=O)c1ccc(Nc2nc(C(N)Cc3ccc(C(F)(F)F)cc3)cs2)nc1 (configuration not stated)	u	-4	-14	10µM*	32µM*	u
Cc1ccc(C)c(NC(=O)c2cc(S(=O)(=O)NCCC3=CCCCC3)ccc2F)c1	x	x	x	-20%	x	u
COc1ccccc1CNc1nc(NC(C)C)nc2cc(-c3ccccc3)sc12	20µM*	-2	-11	13µM*	14µM*	u
CCCC(=O)NC(c1cccs1)c1cc([N+](=O)[O-])c2cccnc2c1O (configuration not stated)	u	-90*	-85*	-18%	u	-32%
CCCCOc1ccc(Br)cc1/C(C)=N/NC1=NCCN1	18µM*	3	-3	11µM*	x	u
CC1(C(=O)Nc2ccc3ccccc3c2)CCC(=O)N1C1CCN(Cc2ccccc2)CC1 (configuration not stated)	-7%	0	-7	-11%	i	u
CC1(C)CC(NC(=O)COc2ccc(Cl)cc2Cl)CC(C)(C)N1	-9%	3	-9	-2%	i	10%
COc1cc(NC(=O)c2ccc(-c3nc(COc4ccccc4)c(C)o3)cc2)cc(OC)c1	x	x	x	-19%	x	u
CC(=O)N[C@@H](CCC(N)=O)C(=O)O	5%	x	x	x	i	x
CCc1ccc(S(=O)(=O)/N=C2\C=C(Nc3ccc(C(=O)O)cc3)C(=O)c3ccccc32)cc1	u	-30	u	-109%	u	16µM*
O=C(Cn1c(=O)n(Cc2ccco2)c(=O)c2ccccc21)Nc1cccc(Cl)c1	u	-2	1	-84%	u	10µM*
SMILES	ATXN2 expr inh	Six1-Eya2 inh	CtBP-E1A inh	HepG2 tox	S2 tox	TGFb SMAD3 inh
CC1(C)CCC(c2ccc(Cl)cc2)=C(CN2CCN(c3ccc(C(=O)NS(=O)(=O)c4ccc(N[C@H](CCN5CCOCC5)CSc5ccccc5)c(S(=O)(=O)C(F)(F)F)c4)cc3)CC2)C1	u	x	x	5.6µM*	x	u
NS(=O)(=O)c1ccc(N2CCCCS2(=O)=O)cc1	-17%	x	x	x	i	x
O=C(O)c1ccc(N=Nc2c(O)ccc3ncccc23)cc1	x	-94*	x	-6%	i	-1%
COc1cc(=O)n2c(c1C(=O)N(C)Cc1cscn1)CCN(Cc1c(C)[nH]c3ccccc13)CC2	x	x	x	x	i	x
O=C(Nc1cccc(Cl)c1)c1ccccc1	31%	11	-16	-30%	i	-11%
O=C(O)CCC1CCC(c2cc(F)ccc2F)(S(=O)(=O)c2ccc(Cl)cc2)CC1 (configuration not stated)	25%	x	x	x	x	x
Cc1ccc(C)c(NCCCCC(=O)O)c1	1%	1	7	2%	i	19%
CC(C)NC[C@@H](C(=O)N1CCN(c2ncnc3c2[C@H](C)C[C@H]3O)CC1)c1ccc(Cl)cc1	19µM*	x	x	x	x	x
CCOC(=O)c1ccc(NC(=O)c2nc[nH]c2C(=O)N[C@@H](CC(C)C)C(=O)OC(C)(C)C)cc1	-16%	-1	0	-24%	i	u
CCc1cc(-c2n[nH]c(C)c2-c2ccc3c(c2)OCCO3)c(O)cc1O	6.1µM*	x	x	x	x	x
CCCCNC(=O)C1CCN(c2nc3ccccc3nc2C(F)(F)F)CC1	-6%	x	x	-4%	i	-14%
O=C(Nc1ccc2c(c1)nc1n2CCN(Cc2ccccc2)C1)c1cccs1	x	-80*	-87*	-32%	x	-10%
COc1cc(=O)n2c(c1C(=O)N(C)Cc1cscn1)CCN(C(=O)c1ccc(C)cc1C)CC2	x	x	x	x	i	x
Cc1ccc(C(c2cc(Cl)c3cccnc3c2O)N2CCN(C)CC2)cc1 (configuration not stated)	u	u	-85*	-3%	i	u
CO[C@@H](C(=O)N1Cc2[nH]nc(NC(=O)c3ccc(N4CCN(C)CC4)cc3)c2C1)c1ccccc1	27µM*	x	x	x	x	x
Cc1cc(C)c2ccc(/C=N/O)nc2c1O	x	-24	-13	-101%	i	18µM*
